For some of these results: Potency and affinity values are given separately.
Columns and labels:
Parameters in all cases: scale not given: direction of the effect not stated beside the values
[1] = target: Protein translocase subunit SecA (Escherichia coli (strain K12)) (UniProt P10408); assay: Assay to Identify E. coli SecA ATPase Inhibitors; type: functional; settings: 30 µM
[2] = target: T1, Ubiquitin-activating enzyme e1, putative (Leishmania donovani (strain BPK282A1)) (UniProt E9BSI1); assay: Leishmania donovani Ubiquitin Activating Enzyme (LdE1); type: functional; settings: 30 µM
T1 sequence (whole entry): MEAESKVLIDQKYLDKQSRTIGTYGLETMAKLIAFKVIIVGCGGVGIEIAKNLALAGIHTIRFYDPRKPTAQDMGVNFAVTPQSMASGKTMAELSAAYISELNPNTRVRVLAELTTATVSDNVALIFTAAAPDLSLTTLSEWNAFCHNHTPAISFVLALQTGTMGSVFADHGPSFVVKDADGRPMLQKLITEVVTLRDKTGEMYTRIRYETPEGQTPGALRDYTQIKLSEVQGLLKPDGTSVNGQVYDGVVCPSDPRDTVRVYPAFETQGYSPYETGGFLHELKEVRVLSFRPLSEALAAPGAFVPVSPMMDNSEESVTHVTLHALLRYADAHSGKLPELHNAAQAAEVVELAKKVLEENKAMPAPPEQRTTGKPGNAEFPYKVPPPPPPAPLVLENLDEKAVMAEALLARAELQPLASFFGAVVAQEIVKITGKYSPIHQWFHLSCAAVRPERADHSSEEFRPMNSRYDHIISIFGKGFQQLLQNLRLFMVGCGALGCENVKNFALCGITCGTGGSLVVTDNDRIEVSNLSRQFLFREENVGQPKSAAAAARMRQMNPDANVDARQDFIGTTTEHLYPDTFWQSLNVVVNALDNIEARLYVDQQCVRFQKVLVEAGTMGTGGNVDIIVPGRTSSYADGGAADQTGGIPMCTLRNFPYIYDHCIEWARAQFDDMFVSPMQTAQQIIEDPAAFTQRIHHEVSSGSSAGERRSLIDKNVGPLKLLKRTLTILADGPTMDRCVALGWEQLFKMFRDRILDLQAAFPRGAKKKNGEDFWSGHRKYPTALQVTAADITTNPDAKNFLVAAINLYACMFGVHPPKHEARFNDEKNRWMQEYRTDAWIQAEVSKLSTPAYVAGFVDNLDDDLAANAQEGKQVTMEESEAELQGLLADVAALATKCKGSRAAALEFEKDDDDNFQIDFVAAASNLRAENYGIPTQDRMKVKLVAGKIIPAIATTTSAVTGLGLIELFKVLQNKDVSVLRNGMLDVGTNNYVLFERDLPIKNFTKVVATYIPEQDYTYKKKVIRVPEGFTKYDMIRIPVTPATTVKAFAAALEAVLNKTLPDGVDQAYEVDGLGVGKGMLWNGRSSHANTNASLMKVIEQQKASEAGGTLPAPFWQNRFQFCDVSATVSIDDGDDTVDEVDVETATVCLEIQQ

[3] = target: AMP-activated protein kinase, AMPK (Homo sapiens) (UniProt P54646+O43741+P54619+Q9UGJ0+Q9Y478+Q13131+Q9UGI9); assay: AMP-dependent Kinase enzyme assay. An in vitro enzyme assay that detects ADP turnover that is directly proportional to AMPK activity. This uses naive AMPK that is activated during the assay with MK-8722; type: functional; settings: 30 µM
[4] = target: Sialic acid-binding Ig-like lectin 9 (Homo sapiens) (UniProt Q9Y336); assay: Hs-Siglec9 ALPHAscreen SOP 20170721; settings: 10 µM
Sequence of Sialic acid-binding Ig-like lectin 9 (Homo sapiens) (Q9Y336 whole entry): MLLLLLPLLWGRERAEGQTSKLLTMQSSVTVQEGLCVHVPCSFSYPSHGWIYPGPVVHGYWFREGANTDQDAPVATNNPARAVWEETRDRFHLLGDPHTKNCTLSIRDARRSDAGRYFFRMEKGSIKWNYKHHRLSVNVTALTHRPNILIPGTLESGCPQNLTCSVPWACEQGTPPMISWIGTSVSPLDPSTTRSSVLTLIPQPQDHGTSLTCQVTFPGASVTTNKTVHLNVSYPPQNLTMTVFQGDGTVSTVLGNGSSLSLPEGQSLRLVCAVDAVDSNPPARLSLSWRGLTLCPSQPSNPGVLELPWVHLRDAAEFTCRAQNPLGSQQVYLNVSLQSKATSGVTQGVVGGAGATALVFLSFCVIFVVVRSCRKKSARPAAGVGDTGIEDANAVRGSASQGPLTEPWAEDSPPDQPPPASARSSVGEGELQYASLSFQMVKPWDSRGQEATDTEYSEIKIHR

[5] = test system: Trypanosoma cruzi; assay: Trypanosoma cruzi phosphomannomutase and mannose-1-phosphate guanylyltransferase assay; type: functional; settings: 10 µM
[6] = target: T2, Arginase-2, mitochondrial (Homo sapiens) (UniProt P78540); assay: in vitro enzyme assay to detect the production of urea directly proportional to the activity of Arginase II; type: functional; settings: 33.3 µM; note: in the data most compounds retested in dose-response had high values
T2 sequence (whole entry): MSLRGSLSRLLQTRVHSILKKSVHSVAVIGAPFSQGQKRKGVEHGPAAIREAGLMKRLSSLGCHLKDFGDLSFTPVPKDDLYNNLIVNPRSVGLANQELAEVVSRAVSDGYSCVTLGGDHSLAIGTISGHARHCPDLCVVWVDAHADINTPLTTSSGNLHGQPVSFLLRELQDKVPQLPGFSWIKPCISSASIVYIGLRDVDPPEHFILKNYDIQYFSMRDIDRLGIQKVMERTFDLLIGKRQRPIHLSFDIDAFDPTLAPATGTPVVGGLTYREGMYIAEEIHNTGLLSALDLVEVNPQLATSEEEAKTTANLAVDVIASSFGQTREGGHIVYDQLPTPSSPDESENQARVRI

[7] = target: T3, Proteasome subunit beta (Trypanosoma cruzi) (UniProt O96673); assay: Trypanosoma cruzi proteasome chymotrypsin-like activity (TcProtChymo) assay.; note: in the data most compounds retested in dose-response had high values; type: functional; settings: 9.37 µM
T3 sequence (whole entry): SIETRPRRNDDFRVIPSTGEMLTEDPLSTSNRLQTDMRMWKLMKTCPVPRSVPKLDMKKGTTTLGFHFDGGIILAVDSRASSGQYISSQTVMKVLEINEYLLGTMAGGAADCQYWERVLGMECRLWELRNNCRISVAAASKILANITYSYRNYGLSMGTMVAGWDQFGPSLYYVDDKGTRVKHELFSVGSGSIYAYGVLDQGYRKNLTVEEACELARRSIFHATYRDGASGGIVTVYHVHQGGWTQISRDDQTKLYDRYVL

[8] = species on record: Homo sapiens; assay: To identify inhibition of the IFN signalling (Jak-Stat) pathway via expression of an eGFP reporter gene under the control of an IFN-stimulated response element (ISRE) containing MxA promoter.; type: functional; settings: 30 µM
[9] = target: T4, Tyrosyl-tRNA synthetase, putative (Trypanosoma cruzi (strain CL Brener)) (UniProt Q4DSP6); assay: Trypanosoma cruzi tyrosyl tRNA synthetase (TcYRS) _High Tyrosine SOP; type: functional; settings: 30 µM; note: in the data most compounds retested in dose-response had high values
T4 sequence (whole entry): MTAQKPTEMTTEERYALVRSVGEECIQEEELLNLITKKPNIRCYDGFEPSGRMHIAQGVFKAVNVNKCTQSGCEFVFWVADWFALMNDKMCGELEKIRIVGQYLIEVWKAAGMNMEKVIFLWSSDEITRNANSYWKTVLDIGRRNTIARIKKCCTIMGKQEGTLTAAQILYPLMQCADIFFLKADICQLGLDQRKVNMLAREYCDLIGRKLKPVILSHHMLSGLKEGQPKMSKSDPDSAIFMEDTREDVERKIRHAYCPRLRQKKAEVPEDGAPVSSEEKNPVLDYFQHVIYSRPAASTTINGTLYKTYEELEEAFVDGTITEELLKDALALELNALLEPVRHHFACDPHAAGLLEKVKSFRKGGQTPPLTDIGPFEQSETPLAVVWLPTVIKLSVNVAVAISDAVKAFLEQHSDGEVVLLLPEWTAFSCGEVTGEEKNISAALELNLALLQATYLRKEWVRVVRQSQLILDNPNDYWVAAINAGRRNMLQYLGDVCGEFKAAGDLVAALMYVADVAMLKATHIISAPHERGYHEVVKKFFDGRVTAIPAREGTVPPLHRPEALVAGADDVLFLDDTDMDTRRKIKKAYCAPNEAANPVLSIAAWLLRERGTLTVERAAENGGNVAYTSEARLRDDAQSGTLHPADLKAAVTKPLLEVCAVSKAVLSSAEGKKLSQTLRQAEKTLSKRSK

[10] = target: T4, Tyrosyl-tRNA synthetase, putative (Trypanosoma cruzi (strain CL Brener)); assay: Trypanosoma cruzi tyrosyl tRNA synthetase (TcYRS) SOP; type: functional; settings: 30 µM
[11] = target: Chromo domain-containing protein 1 (Saccharomyces cerevisiae (strain ATCC 204508 / S288c) (Baker's yeast)) (UniProt P32657); assay: ScCHD-1 Enzyme Inhibition Assay; type: functional; settings: 30 µM; note: in the data most compounds retested in dose-response had high values
Sequence of Chromo domain-containing protein 1 (Saccharomyces cerevisiae (strain ATCC 204508 / S288c) (Baker's yeast)) (P32657 whole entry, the tested form may be a part): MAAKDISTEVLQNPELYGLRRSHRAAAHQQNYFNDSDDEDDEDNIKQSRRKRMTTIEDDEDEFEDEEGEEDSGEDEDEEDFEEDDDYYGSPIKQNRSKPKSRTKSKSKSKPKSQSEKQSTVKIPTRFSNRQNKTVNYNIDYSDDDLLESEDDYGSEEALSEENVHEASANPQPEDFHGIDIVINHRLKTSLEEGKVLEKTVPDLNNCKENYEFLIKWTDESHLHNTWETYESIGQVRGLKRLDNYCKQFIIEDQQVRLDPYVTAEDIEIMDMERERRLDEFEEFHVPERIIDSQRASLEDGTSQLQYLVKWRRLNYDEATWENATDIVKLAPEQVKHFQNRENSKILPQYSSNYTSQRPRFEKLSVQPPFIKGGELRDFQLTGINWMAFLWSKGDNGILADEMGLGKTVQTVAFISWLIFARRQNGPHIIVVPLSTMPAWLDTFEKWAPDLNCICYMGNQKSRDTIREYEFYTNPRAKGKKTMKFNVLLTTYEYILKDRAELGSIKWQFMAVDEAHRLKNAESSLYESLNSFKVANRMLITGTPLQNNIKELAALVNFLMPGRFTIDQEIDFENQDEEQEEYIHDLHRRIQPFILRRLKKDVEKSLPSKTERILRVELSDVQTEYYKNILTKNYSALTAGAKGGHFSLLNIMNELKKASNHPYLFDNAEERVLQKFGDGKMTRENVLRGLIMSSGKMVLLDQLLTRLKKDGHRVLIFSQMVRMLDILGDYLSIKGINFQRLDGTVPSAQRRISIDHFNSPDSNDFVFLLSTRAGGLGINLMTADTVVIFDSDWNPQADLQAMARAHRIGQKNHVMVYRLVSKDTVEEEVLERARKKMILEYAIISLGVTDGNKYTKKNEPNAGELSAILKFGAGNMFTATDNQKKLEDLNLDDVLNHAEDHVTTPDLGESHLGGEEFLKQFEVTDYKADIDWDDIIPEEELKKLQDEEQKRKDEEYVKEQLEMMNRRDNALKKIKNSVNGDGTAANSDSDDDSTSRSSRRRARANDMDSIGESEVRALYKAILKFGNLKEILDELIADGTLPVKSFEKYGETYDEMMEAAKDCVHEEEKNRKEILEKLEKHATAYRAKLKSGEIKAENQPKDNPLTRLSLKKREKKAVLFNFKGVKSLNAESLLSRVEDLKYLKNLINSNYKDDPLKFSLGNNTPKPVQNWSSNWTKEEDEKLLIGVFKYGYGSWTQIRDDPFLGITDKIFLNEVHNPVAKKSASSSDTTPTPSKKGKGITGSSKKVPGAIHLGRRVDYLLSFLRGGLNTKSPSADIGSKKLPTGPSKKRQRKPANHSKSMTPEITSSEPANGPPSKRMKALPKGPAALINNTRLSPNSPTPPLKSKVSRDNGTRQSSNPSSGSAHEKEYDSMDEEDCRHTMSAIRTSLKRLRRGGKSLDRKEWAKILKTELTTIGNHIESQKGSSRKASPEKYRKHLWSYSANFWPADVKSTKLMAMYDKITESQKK

Sequence of Protein translocase subunit SecA (Escherichia coli (strain K12)) (P10408 whole entry): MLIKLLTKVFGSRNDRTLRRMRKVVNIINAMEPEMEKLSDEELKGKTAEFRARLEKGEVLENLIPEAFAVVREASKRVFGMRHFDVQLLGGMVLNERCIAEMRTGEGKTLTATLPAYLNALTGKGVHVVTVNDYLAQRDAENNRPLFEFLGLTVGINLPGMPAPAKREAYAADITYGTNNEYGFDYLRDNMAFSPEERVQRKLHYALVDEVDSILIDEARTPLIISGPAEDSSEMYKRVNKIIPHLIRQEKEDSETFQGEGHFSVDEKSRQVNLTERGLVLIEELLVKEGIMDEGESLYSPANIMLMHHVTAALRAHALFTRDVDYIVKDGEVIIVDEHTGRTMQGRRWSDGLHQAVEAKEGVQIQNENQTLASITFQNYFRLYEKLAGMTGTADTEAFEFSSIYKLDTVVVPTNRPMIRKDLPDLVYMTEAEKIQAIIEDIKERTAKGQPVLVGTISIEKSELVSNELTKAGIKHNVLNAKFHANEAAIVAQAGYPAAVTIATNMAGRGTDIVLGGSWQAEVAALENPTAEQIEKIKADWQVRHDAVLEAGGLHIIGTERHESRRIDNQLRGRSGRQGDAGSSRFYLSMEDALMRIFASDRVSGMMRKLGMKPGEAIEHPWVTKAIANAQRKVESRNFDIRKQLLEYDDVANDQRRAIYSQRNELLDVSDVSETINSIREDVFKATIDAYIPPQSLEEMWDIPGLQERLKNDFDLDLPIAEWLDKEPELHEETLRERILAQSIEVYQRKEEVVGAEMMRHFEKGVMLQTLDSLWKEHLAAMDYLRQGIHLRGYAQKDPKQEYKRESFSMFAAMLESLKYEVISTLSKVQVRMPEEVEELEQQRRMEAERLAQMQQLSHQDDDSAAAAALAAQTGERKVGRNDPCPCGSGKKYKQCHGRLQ

SMILES | Percent Effect [1] [%] | Percent Effect [2] [%] | Percent Effect [3] [%] | Percent Effect [4] [%] | Percent Effect [5] [%] | Percent Effect [6] [%] | Percent Effect [7] [%] | Percent Effect [8] [%] | Percent Effect [9] [%] | Percent Effect [10] [%] | Percent Effect [11] [%]
O=C(c1cccc(CNCC2CNc3ccnn3C2)c1)N1CCCC1 (stereo unspecified) | -3.44 | 8.86 | -18.1 | -4.78 | 4.41 | -4.09 | 18.4 | 6.92 | 8.33 | 10.1 | -18.2
CN(C)CCN(Cc1ccc(Cl)cc1)C(=O)c1cc[nH]n1 | -2.91 | 20.8 | 3.16 | 18.6 | 2.23 | 3.53 | 17.9 | 3.16 | 7.37 | 17.9 | -5.67
O=C(NCCN1CCNCC1)c1c(O)c2ccccc2[nH]c1=O | 1.56 | 12 | 11 | -7.32 | -9.23 | -14.3 | 20.1 | 26.5 | 0 | 5.13 | -9.61
NC(=O)Nc1cccc(Oc2ccccn2)c1 | -0.17 | 0 | 11.3 | -0.357 | -3.99 | -7.1 | 8.53 | 0.913 | 3.19 | 2.6 | -0.275
Cc1cnn(CC(C)NCc2ccc(OCc3ccncc3)cc2)c1 (stereo unspecified) | -5.11 | -1.27 | 4.3 | -6.57 | -6.67 | -3.66 | 9.95 | 24.2 | 5.21 | 5.06 | -25.8
COc1ccccc1CN1CCC2(CC1)CC(Oc1ccccn1)CO2 (stereo unspecified) | -0.474 | 16 | -2.4 | -9.97 | 2.76 | 132 | 14.9 | -3.26 | 4.25 | 8.97 | -13.9
Cc1nc(C)n(CC2CCCN(Cc3nc(C)c(C)o3)C2)n1 (stereo unspecified) | -2.17 | 21.6 | -13.9 | -7.46 | 2.92 | -12.8 | 17.7 | 7.96 | 1.48 | 23.5 | -11
CN(Cc1ccc(F)cc1)C(=O)CN1CCOC(Cn2cncn2)C1 (stereo unspecified) | 0.893 | 17.7 | -2.68 | -5.85 | -7.65 | -1.52 | 17.6 | 36 | 1.48 | 3.8 | -4.1
CCc1cc(C)c(C(=O)N2CCCC2CC(=O)c2cnn(C)c2)o1 (stereo unspecified) | -1.93 | -1.27 | 169 | -0.655 | -1.13 | -1.5 | 7.03 | 7.3 | -1.04 | 0 | -4.62
Cc1cn2nc(N3CCCC3CC(C)(C)C)sc2n1 (stereo unspecified) | -5.41 | -1.27 | 7.29 | 3.5 | 0.103 | 2.8 | 11 | 15.4 | 3.12 | 7.59 | -4.52
CC(c1nc(C2CC2)no1)N1CCN(Cc2ccccc2F)CC1 (stereo unspecified) | -2.5 | 3.8 | 3.7 | 3.98 | -0.718 | 2.8 | 1.2 | -11.4 | 2.08 | 7.59 | -0.861

From ChEMBL document CHEMBL3988442, “University of Dundee, Small-Polar-MMV Screening Library” (2021)
